# NIH3T3 tox: NIH 3T3 cell cytotoxicity; AID 1345082; Potency, µM (doses to about 96.7 µM), hits mostly inhibitors; 94,000 compounds, 4.3% hits; NIH 3T3 viability, CellTiter-Glo ATP luminescence, 48-72 h; note: nearly all actives have a fitted effect of over 55% in size
#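 Cytotoxicity was measured by CellTiter-Glo ATP luminescence after 48 or 72 h compound exposure at 37 °C. Mouse NIH 3T3 fibroblasts were seeded at 400 cells/well and dosed by 23 nL pin transfer.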
# HEK293 tox: kills HEK 293 cells; Potency, µM (series often up to 115 µM), most hits filed as inhibitors; 94,000 compounds, 6.6% hits; HEK 293 viability, ATP luminescence (CellTiter-Glo), 48-72 h; AID 1345083; note: nearly all actives have a fitted effect of over 60% in size
#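 250 HEK 293 cells/well; compound by pintool; incubated 48 or 72 hr at 37 degree Celsius; CellTiter-Glo added, 10 min RT, luminescence imaged.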
# NPR1 antag: human Npr1 receptor antagonism | Potency, µM (doses to about 46.3 µM), hits mostly inhibitors | HEK293 hNpr1 GloSensor cGMP, ANP-stimulated luminescence | 76,000 compounds, 1.6% hits | P16066; calls by dose curve; note: nearly all actives have a fitted effect of over 60% in size
#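 HEK293 cells stably expressing human Npr1 and cGMP GloSensor pGS-40F, loaded 2 h with 2% GloSensor reagent, given compound 30 min at room temperature. Luminescence read before and 20 min after 0.1 nM hNppA.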
# FLuc inh-1: blocks purified firefly luciferase enzyme activity; 76,000 compounds, 2.5% hits; P08659; Potency, µM (doses to about 115 µM), actives largely listed as inhibitors; purified P. pyralis luciferase, luminescence, biochemical; note: nearly all actives have a fitted effect of over 65% in size
# Target sequence (P08659 whole entry, looked up): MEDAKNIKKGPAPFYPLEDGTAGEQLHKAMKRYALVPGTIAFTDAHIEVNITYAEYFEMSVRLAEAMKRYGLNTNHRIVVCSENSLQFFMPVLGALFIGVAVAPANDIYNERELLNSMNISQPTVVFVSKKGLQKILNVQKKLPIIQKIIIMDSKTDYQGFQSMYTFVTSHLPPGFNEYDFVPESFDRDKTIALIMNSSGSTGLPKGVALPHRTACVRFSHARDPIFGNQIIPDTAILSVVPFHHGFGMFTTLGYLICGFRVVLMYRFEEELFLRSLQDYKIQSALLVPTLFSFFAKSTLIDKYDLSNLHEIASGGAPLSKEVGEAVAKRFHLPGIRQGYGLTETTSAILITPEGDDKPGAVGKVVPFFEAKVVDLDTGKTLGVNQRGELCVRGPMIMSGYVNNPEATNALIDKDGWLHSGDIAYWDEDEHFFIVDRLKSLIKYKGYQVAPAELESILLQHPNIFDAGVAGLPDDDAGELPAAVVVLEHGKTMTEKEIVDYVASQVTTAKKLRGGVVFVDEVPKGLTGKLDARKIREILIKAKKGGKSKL
#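 Biochemical qHTS: compound (6-point titration) added to 10uM D-luciferin plus 10uM ATP in Tris acetate pH 7.5 buffer with Mg, Tween-20 and BSA, then purified enzyme at 10nM; light output imaged.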
# FLuc SDR -ATP: firefly luciferase binding stabilization, ATP absent. shares compounds with FLuc inh-1. Purified FLuc-C-HiBiT, Nano-Glo HiBiT luminescence, no ATP. Potency, µM (highest dose often 32.7 µM), usual class: activators. 1,300 compounds, 7.8% hits. AID 1963318; note: nearly all actives have a fitted effect of over 55% in size
# FLuc SDR ATP: firefly luciferase binding stabilization, ATP added. shares compounds with FLuc inh-1. 1,300 compounds, 8.7% hits. Potency, µM (doses to about 32.7 µM), most hits filed as activators. purified FLuc-C-HiBiT + ATP, HiBiT complementation luminescence;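 note: signal reports ligand binding via conformational change of the enzyme rather than luciferase catalysis; nearly all actives have a fitted effect of over 55% in size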
# FLuc inh-2: inhibitors of firefly luciferase enzymatic activity; 1,300 compounds, 42% hits; Potency, µM (series often up to 32.7 µM), most hits filed as inhibitors; shares compounds with FLuc inh-1; purified FLuc-C-HiBiT enzyme, luciferin luminescence; note: nearly all actives have a fitted effect of over 70% in size
# A number is an active result; 0 = inactive; ? = inconclusive; - = no result shown. Compounds with a hit are over-represented: about 11% of the library has one in this group of screens. Unless noted, calls come from the whole dose curve; as a rule, active = well fitted curve in the direction sought with a large enough effect; inconclusive = small, poorly fitted or top-dose-only effect, or another doubt; inactive = no such curve, though single readings can be large; an effect the other way counts as inactive or inconclusive.
SMILES,NIH3T3 tox,HEK293 tox,NPR1 antag,FLuc inh-1,FLuc SDR -ATP,FLuc SDR ATP,FLuc inh-2
Cc1ccc(C(=O)Nc2cccc(-c3ccc(N4CCN(C)CC4)nn3)c2)cc1C,25.1µM,?,0,6.31µM,?,?,3.94µM
CCOC(=O)c1cccc(NC(=O)CCc2c(C)nc3cc(-c4ccc(Cl)cc4)nn3c2C)c1,-,-,-,-,0,?,8.81µM
Cn1ccc(NC(=O)c2ccc3c(c2)NC(C)(CNCc2ccccc2)CO3)n1 (centres undefined),0,?,0,0,-,-,-
COCCCn1c(=O)c(C(=O)N2CCN(C(=O)c3ccccc3Cl)CC2)nc2cccnc21,0,0,-,-,-,-,-
Cc1ccc(CSc2nc3cccnc3n2Cc2ccc(C(=O)NCc3ccco3)cc2)cc1,-,-,-,-,3.94µM,?,0.624µM
c1ccc2sc(N3CCN(Cc4cc5n(n4)CCCNC5)CC3)nc2c1,0,0,0,0,-,-,-
Cc1ccc(NC(=O)c2cnc(-c3ccccc3)nc2-c2ccncc2)c(Br)c1,0,0,0,0,-,-,-
COc1ccc(-c2ccccc2C(=O)N2CCC(NC(=O)c3ccc(C)cc3)CC2)nn1,0,0,-,-,-,-,-
Cn1ccc(NC(=O)C2(C)COCc3cnc(Nc4ccccc4)nc32)n1 (centres undefined),?,?,0,0,-,-,-
CC1CCCN(c2ncnc3c2cnn3-c2cccc(Cl)c2)C1 (centres undefined),-,-,-,-,11.1µM,?,0.785µM
CNc1ccc2cc(-c3nc4ccc(C(=O)O)cc4s3)ccc2c1,-,-,-,-,1.11µM,0.014µM,0.007µM
COc1cccc(CN2CCCC3(C2)NC(=O)c2ccccc2O3)c1 (centres undefined),?,0,0,0,-,-,-
CCOc1ccc(C(=O)NC2CCN(c3cc(-c4ccc(OC)cc4)[nH]n3)CC2)cc1OCC,0,?,0,0,-,-,-
O=C(NCc1ccc(F)cc1)Nc1cccc(-c2ccc(N3CCOCC3)nn2)c1,0,?,?,1.26µM,?,?,1.76µM
COc1ccc(-c2cc(N3CCC(NC(=O)Cc4ccc(Cl)cc4)CC3)n[nH]2)cc1,?,?,0,0,-,-,-
Cc1ccc2nc(-c3ccc(NC(=O)c4ccccc4S(C)(=O)=O)cc3)sc2c1,-,-,-,-,0,0,?
O=C(Cc1c[nH]c2ncc(-c3ccncc3)cc12)N1CCOCC1,?,0,0,0,-,-,-
O=C(Nc1c(C(=O)Nc2ccc(F)cc2)oc2ccccc12)c1cc2ccccc2o1,-,-,-,-,0,0,7.85µM
c1ccc(-c2ccnc(NCCc3c[nH]c4ccccc34)n2)nc1,?,?,0,8.91µM,0,0,?
O=C(Nc1ccc(F)cc1)Nc1cccc(-c2ccc(N3CCOCC3)nn2)c1,?,?,?,0.891µM,?,?,1.97µM
Cc1cn2nc(C(=O)NCCc3ccccc3)cc2c(=O)[nH]1,0,0,0,10µM,?,?,?
CCOc1ccc(NC(=O)CCc2c(C)nc3cc(-c4ccc(Cl)cc4)nn3c2C)cc1,-,-,-,-,0,0.989µM,2.79µM
Cc1ccc2nc(-c3ccc(NC(=O)CSc4nnc(C)s4)cc3)sc2c1,-,-,-,-,0,0,0.624µM
COc1ccc(NC(=O)C2CCN(c3cc(C(F)(F)F)ncn3)CC2)cc1OC,0,?,0,0,-,-,-
Cc1ccc2nc(-c3ccc(NC(=O)c4ccc(S(C)(=O)=O)cc4)cc3)sc2c1,-,-,-,-,0,0,0
COC(=O)c1ccccc1NC(=O)CCc1c(C)nc2cc(-c3ccc(Cl)cc3)nn2c1C,-,-,-,-,0,?,?
Clc1cccc(-c2cnc([C@@H]3COCCN3Cc3c[nH]c4ccccc34)[nH]2)c1,?,?,?,0,-,-,-
Cc1cccc(CCNC(=O)c2sc3nc4n(c(=O)c3c2C)CCCC4)c1,-,-,-,-,0,0,0
CSc1ccc(NC(=O)c2ccc3c(c2)N(C)C2CCCN2C3=O)cc1 (centres undefined),0,?,0,14.1µM,0,?,?

# Assay outcomes as filed in PubChem.
